An excerpt weighted towards active compounds, which were near 12% of everything screened.
G9a block: blocks human histone lysine methyltransferase G9a; Q96KQ7; G9a H3K9 monomethylation, AlphaScreen, 2 h; Potency, µM (titrated, usually from 102 µM), most hits filed as inhibitors; actives 8.8% (n = 350,000); note: nearly all actives have a fitted effect of over 75% in size
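Using a bead-based AlphaScreen, monomethylated H3K9 product from 2 h room-temperature reactions (G9a 20 nM, peptide 500 nM, SAM 20 uM) was detected with 0.5 ug/mL rabbit anti-H3K9me1 antibody.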
Sfp inh: inhibitors of Bacillus subtilis Sfp phosphopantetheinyl transferase; Q9F4F7; Biochemical Sfp PPTase activity, qHTS; Potency, µM, usual class: inhibitors; actives 3.5% (n = 310,000); AID 1490;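 note: the enzyme is Sfp with the accession as filed and its product quenches rhodamine fluorescence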
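Fluorescence-quenching assay with 15 nM Sfp, 5 uM rhodamine-CoA and 12.5 uM BHQ-2-labelled ybbR peptide in pH 7.6 Hepes/MgCl2 buffer. Enzyme was pre-incubated with compound for 15 min at room temperature. Rate was taken from the 30-min fluorescence change (525/598 nm).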
BAZ2B block: BAZ2B (human) inhibition | AID 504333 | Potency, µM (top dose mostly 114 µM), hits mostly inhibitors | Q9UIF8 | actives 4.4% (n = 360,000) | AlphaScreen BAZ2B-H3K14Ac peptide displacement; note: nearly all actives have a fitted effect of over 60% in size
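In this displacement format the biotinylated H3(5-23) peptide acetylated at Lys14 serves as ligand at 50 nM, with BAZ2B at 50 nM in PBS pH 7.4 containing 0.01% Tween-20. Donor and acceptor beads are 10 ug/mL final.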
JMJD2A Tudor: JMJD2A Tudor domain (human) inhibition; Potency, µM (top dose mostly 114 µM), usual class: inhibitors; AlphaScreen JMJD2A-Tudor / H3K4me3 peptide binding; O75164; actives 4.4% (n = 390,000); note: nearly all actives have a fitted effect of over 50% in size
HP1b chromo inh: blocks HP1-beta chromodomain binding to methylated histone tails; actives 0.56% (n = 390,000); Potency, µM (top dose mostly 114 µM), usual class: inhibitors; AlphaScreen HP1-beta / biotin-H3K9me3 peptide binding; AID 540317; note: nearly all actives have a fitted effect of over 70% in size
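HP1-beta protein (50 nM final) preincubated 30 min at room temperature with biotinylated H3(1-18)K9me3 peptide (50 nM) in PBS pH 7.4, 0.01% Tween-20, then compound added for 30 min. AlphaScreen streptavidin donor/nickel chelate acceptor beads (10 ug/mL final), 30 min dark, luminescence read.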
PLK1 PBD inh: inhibitors of human PLK1 polo-box domain binding | P53350 | Plk1 PBD binding of FITC phosphopeptide, fluorescence polarization | Potency, µM, usual class: inhibitors | actives 2.8% (n = 360,000); note: series mostly up to about 57 µM; nearly all actives have a fitted effect of over 65% in size
A number is an active result; [ ] = dose if it differs, or a comment. Calls come from the whole dose curve; as a rule, active = well fitted curve in the direction sought with a large enough effect; inconclusive = small, poorly fitted or top-dose-only effect, or another doubt; inactive = no such curve, though single readings can be large; an effect the other way counts as inactive or inconclusive.

Screening Fc1ccc(CNC2CCN(Cc3ccccc3)CC2)cc1 returned Sfp inh inactive, BAZ2B block inactive, JMJD2A Tudor inactive, HP1b chromo inh inactive and PLK1 PBD inh inactive.
`O=C(NCCCN1CCCC1)Nc1ccccc1[N+](=O)[O-]` gave G9a block inconclusive, Sfp inh inactive, BAZ2B block inactive, JMJD2A Tudor inactive, HP1b chromo inh inactive and PLK1 PBD inh inactive.
O=C(NC(=S)NCCN1CCOCC1)c1ccc(F)cc1 was read as G9a block inactive, Sfp inh inactive, BAZ2B block inactive, JMJD2A Tudor inactive, HP1b chromo inh inactive and PLK1 PBD inh inactive.
O=c1[nH]c(/C=C\c2ccc(O)c(Cl)c2)nc(O)c1[N+](=O)[O-] was read as G9a block 50.1µM, Sfp inh inactive, BAZ2B block inactive, JMJD2A Tudor inactive, HP1b chromo inh inactive and PLK1 PBD inh inactive.
`COC(=O)[C@H]1C[C@H](C(=O)O)[C@@H](C)C1(C)C` gave G9a block inactive[2.33 µM], BAZ2B block inactive, JMJD2A Tudor inactive, HP1b chromo inh inactive and PLK1 PBD inh inactive.
For Cc1nc(NC(=O)c2ccccc2)sc1-c1csc(NCc2ccccc2)n1 the results were G9a block 39.8µM, Sfp inh inactive, BAZ2B block inconclusive, JMJD2A Tudor inconclusive, HP1b chromo inh inactive and PLK1 PBD inh inactive.
COCCN(CCOC)S(=O)(=O)c1ccc(C(=O)Nc2sc3c(c2C(N)=O)CCCCC3)cc1 was read as G9a block 35µM, Sfp inh 50µM, BAZ2B block inactive, JMJD2A Tudor inactive, HP1b chromo inh inconclusive and PLK1 PBD inh inconclusive.
Screening O=C1ON=C(c2cccc([N+](=O)[O-])c2)/C1=C/c1ccc(O)cc1 returned G9a block 22µM, Sfp inh inactive, BAZ2B block inconclusive, JMJD2A Tudor inactive[11.4 µM], HP1b chromo inh inactive and PLK1 PBD inh 1.5µM.
Cc1cccc(C(=O)Nc2ccc(N3CCN(c4ccc(F)cc4)CC3)c(C(=O)O)c2)c1 was read as G9a block inactive, BAZ2B block inactive, JMJD2A Tudor inconclusive and HP1b chromo inh inactive.
CCN(CC)C(=O)c1sc2c(c1C)c(=O)n(-c1ccc(Cl)c(Cl)c1)c(=O)n2Cc1ccccc1C#N was read as G9a block inactive, BAZ2B block inactive, JMJD2A Tudor inactive and HP1b chromo inh inactive.
CCCCN(C(=O)c1cccc(S(=O)(=O)N2CCCC2)c1)c1c(N)n(CCC)c(=O)[nH]c1=O was read as G9a block inactive[2.33 µM], BAZ2B block inactive, JMJD2A Tudor inactive, HP1b chromo inh inactive and PLK1 PBD inh inactive.
Screening O=C(O)COCC(=O)NCc1csc2ccccc12 returned G9a block 50µM, Sfp inh inactive, BAZ2B block inactive, JMJD2A Tudor inactive, HP1b chromo inh inactive and PLK1 PBD inh inactive.
For Cc1nc2sc(C(N)=O)c(N)c2c2c1CCCC2 the results were G9a block inconclusive, Sfp inh 79.4µM, BAZ2B block inactive, JMJD2A Tudor inactive, HP1b chromo inh inactive and PLK1 PBD inh inactive.
`COc1cc(CCNC2=CC(=O)c3ncccc3C2=O)ccc1O` gave JMJD2A Tudor inactive, HP1b chromo inh inactive and PLK1 PBD inh inactive.
`C/C(=C\C[Si](C)(C)C)CC[C@H](O)C1=CCCCC1=O` gave Sfp inh inactive.
Screening COC(=O)C[C@@H]1C=C[C@H](NC(=O)Cc2ccccn2)[C@@H](CO)O1 returned PLK1 PBD inh inactive.
COC(=O)c1ccccc1NC(=O)NCc1ccc2c(c1)CCN2C(=O)c1ccccc1 was read as G9a block inactive, BAZ2B block inactive, JMJD2A Tudor inactive and HP1b chromo inh inactive.
Screening COc1ccc(-n2c(=O)c(C)nc3cnc(Nc4cccc(OC)c4)nc32)cc1 returned G9a block inactive[12.7 µM] and Sfp inh inactive.
For O=C1Nc2ccccc2Nc2ncccc21 the results were G9a block inconclusive, Sfp inh inactive, BAZ2B block inactive, JMJD2A Tudor inactive, HP1b chromo inh inactive and PLK1 PBD inh inactive.

Screening results from PubChem.
